In PubChem BioAssay (NCI) one finds growth inhibition data, which are given here for 20 compounds.

This is part of a sample that, as a whole, favours compounds with a hit. Of some 79,000 tested, about 15% had one in any assay. Unmarked numbers belong to inactive results. Active and inactive are the calls of the source. No stated cut-off is given here; in the data, active means growth inhibition above about 70%; inactive means the rest.

A short description of assay [1]: NCI Yeast Anticancer Drug Screen. Data for the rad50 strain (AID 155).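 Further: 0% = growth of vehicle-only cultures of the same strain.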 The conditions noted are these: S. cerevisiae rad50 strain growth inhibition; at 50.0 µM; active compounds read high. Put shortly: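 DNA repair mutant yeast, compound exposure, growth read-out; inhibition is taken relative to vehicle.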
Assay [2] can be described thus: NCI Yeast Anticancer Drug Screen. Data for the mec2-1 strain (AID 157). The conditions noted are these: S. cerevisiae mec2-1 strain, at 50.0 µM, active compounds read high. Put shortly: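 Vehicle-treated cultures served as reference for growth inhibition of compound-exposed mec2-1 yeast.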
The nature of assay [3]: NCI Yeast Anticancer Drug Screen. Data for the sgs1 mgt1 strain (AID 161).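 Further: 0% = growth of cultures given vehicle only.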 Particulars: S. cerevisiae sgs1 mgt1 strain, at 50.0 µM, active compounds read high. Put shortly:
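Read-out: growth inhibition vs vehicle controls. Cells: mutant yeast strain deficient in DNA damage repair.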

Assay [4] in a line: NCI Yeast Anticancer Drug Screen. Data for the cln2 rad14 strain (AID 165).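 Further: 0% = growth equal to vehicle treated cultures.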 The conditions noted are these: S. cerevisiae cln2 rad14 strain, at 50.0 µM, active compounds read high. Put shortly:
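Each compound was tested on cln2 rad14 yeast. Inhibition of growth was calculated against vehicle-exposed controls.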

Assay [5] in a line: NCI Yeast Anticancer Drug Screen. Data for the bub3 strain (AID 167). Particulars: S. cerevisiae bub3 mutant strain, at 50.0 µM, active compounds read high. Put shortly:
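In this screen, a yeast mutant lacking normal mitotic checkpoint function is challenged with compound. Relative growth versus vehicle gives the inhibition value.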

Assay [6] is described as follows: NCI Yeast Anticancer Drug Screen. Data for the mlh1 rad18 strain (AID 175). The conditions noted are these: S. cerevisiae mlh1 rad18 strain growth inhibition; at 50.0 µM; active compounds read high. The gist of the method:
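Vehicle-treated cultures served as the reference for growth inhibition in a yeast strain carrying DNA damage repair alterations exposed to each compound.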

Regarding `COC1CC(NC(=O)C(F)(F)F)C(O)C(CNC(=O)C(F)(F)F)O1` (stereo not given), the growth inhibition is -32.5% in assay [1]; 17.2% in assay [2]; -3.55% in assay [3]; -14% in assay [4]; 16.1% in assay [5]; 19.4% in assay [6].
In the case of `O=C(c1ccc(O)cc1)C1N=NCC1c1ccccc1` (stereo not given), the growth inhibition in assay [1] is -15.8%; in assay [2], -9.8%; in assay [3] it was -11.8%; in assay [4] it was -17.8%; in assay [5], 56.8%; in assay [6], 13.8%.
Consider `CSc1ccc(NC(=O)NNP(=S)(Oc2ccc(C(C)(C)C)cc2)Oc2ccc(C(C)(C)C)cc2)cc1`, for which the growth inhibition in assay [1] is -10.7%; in assay [2], -18.1%; in assay [3], 0.5%; in assay [4], 13.8%; in assay [5] it was -5.75%; in assay [6], -6.2%.
For `CC1COC(C)(C2CC2)O1` (stereo not given), the growth inhibition in assay [1] was 6.6%; in assay [2], 9.95%; in assay [3] it was -24.4%; in assay [4], -13.7%; in assay [5], 7.45%; in assay [6], 6.5%.
As for `CC1CC2OC(=O)C(C)C2CC2(C)C(OC3OC(CO)C(O)C(O)C3O)OCCC12` (stereo not given), the growth inhibition is 11.7% in assay [1]; 2.25% in assay [2]; -17.9% in assay [3]; 4.4% in assay [4]; -6.8% in assay [5]; -49.7% in assay [6].
For `CC(=O)C1CCN(Cc2ccccc2)C1` (stereo not given), the growth inhibition in assay [1] is 3.75%; in assay [2] it was 6.9%; in assay [3], 7.15%; in assay [4], -1.05%; in assay [5], -12.7%; in assay [6], -21.6%.
As for `COc1ccc(Cl)cc1NC(=O)Nc1ccc(SC)cc1`, the growth inhibition in assay [1] was 24.1%; in assay [2], 50.6%; in assay [3] it was 56.5%; in assay [4], 20.8%; in assay [5], 33%; in assay [6] it was 35.5%.
For `O=C1C(Cl)=C(SCc2ccccc2)C(=O)c2ccccc21`, the growth inhibition in assay [1] is 17.8%; in assay [2], 72.7% (active); in assay [3], 48.2%; in assay [4] it was -11.3%; in assay [5], 61.9%; in assay [6], 42.9%.
Take `O=[N+]([O-])c1nc(-[n+]2ccccc2)[n-]c1Br`: the growth inhibition was 4.65% in assay [1]; -1.05% in assay [2]; -1.9% in assay [3]; -49.9% in assay [4]; 4.1% in assay [5]; 8.8% in assay [6].
In the case of `O=C(Cn1c2c(c3ccccc31)CCCC2)N1CCCCC1`, the growth inhibition was -40.5% in assay [1]; -74% in assay [2]; -31.2% in assay [3]; -22.2% in assay [4]; -8.6% in assay [5]; -26.2% in assay [6].
Turning to `Cn1nc(-c2ccccc2)c(C(=O)/C=C/c2ccc(F)cc2)c(N2CCOCC2)c1=O`, the growth inhibition was -34.9% in assay [1]; -34% in assay [2]; -54.8% in assay [3]; 5.9% in assay [4]; -21.6% in assay [5]; -15.8% in assay [6].
Take `COc1ccc(C(=O)/C=C/c2ccc(OCC(=N)N)cc2)cc1`: the growth inhibition in assay [1] is -31.1%; in assay [2], -38.6%; in assay [3], -18.8%; in assay [4], -27.4%; in assay [5], -15.8%; in assay [6] it was -23.6%.
Consider `O=C(CP(=O)(c1ccccc1)c1ccccc1)c1cccc(C(=O)CP(=O)(c2ccccc2)c2ccccc2)c1`, for which the growth inhibition in assay [1] was -6.35%; in assay [2], -10.1%; in assay [3] it was -7.05%; in assay [4] it was -15.7%; in assay [5], -21.1%; in assay [6], -2.4%.
Turning to `C/C(=N\NS(=O)(=O)c1ccccc1)c1ccccc1`, the growth inhibition in assay [1] is 5.95%; in assay [2] it was 3.4%; in assay [3] it was 3.5%; in assay [4] it was 28.6%; in assay [5] it was 1.1%; in assay [6] it was 20.5%.
Consider `COC(=O)C1OC(O[C@H]2CC[C@]3(C)[C@H]4CC=C5[C@@H]6CC(C)(C)CC[C@]6(C(=O)OC6OCC(O)C(O)C6OC6OC(C)C(OC7OCC(O)C(O)C7O)C(OC7OCC(O)(CO)C7O)C6O)[C@H](O)C[C@@]5(C)[C@]4(C)CC[C@H]3C2(C)C)C(O)C(O)C1O` (stereo not given in full), for which the growth inhibition was 16.1% in assay [1]; -10.3% in assay [2]; -6.1% in assay [3]; 34.6% in assay [4]; 13.6% in assay [5]; 10.3% in assay [6].
Turning to `CC(=O)Nc1cc2c(cc1Br)Cc1cc(Br)ccc1-2`, the growth inhibition was -4.15% in assay [1]; -4.1% in assay [2]; -8.2% in assay [3]; -4.5% in assay [4]; 1.1% in assay [5]; -14.2% in assay [6].
`CC(C)(C)C(=O)OCn1cc2c(=O)[nH]cnc2n1`: the growth inhibition in assay [1] is 11.9%; in assay [2], 8.1%; in assay [3] it was 28.6%; in assay [4] it was -3.75%; in assay [5], -8.7%; in assay [6], 9.15%.
`CC(=O)/C(=C\c1ccc(C(F)(F)F)cc1)C(=O)CCN(C)C`: the growth inhibition was 43.4% in assay [1]; 0.05% in assay [2]; 51.6% in assay [3]; 19.6% in assay [4]; 3.25% in assay [5]; 25.7% in assay [6].
Take `CN(C)CCCN1c2ccccc2Sc2ccc3ccccc3c21`: the growth inhibition was -0.35% in assay [1]; -3.45% in assay [2]; -43% in assay [3]; -25.9% in assay [4]; 8.95% in assay [5]; 14.8% in assay [6].
Regarding `O=C(Nc1ccccc1Cl)NC1CCCCC1`, the growth inhibition was 5.1% in assay [1]; -0.55% in assay [2]; 5.35% in assay [3]; 18.7% in assay [4]; 17.1% in assay [5]; 5.8% in assay [6].
